The values below come from PubChem BioAssay (NCI).

Some test systems named below: NCI-H23 lung; NCI-H226 lung; NCI-H322M lung; HOP-62 NSCLC; NCI-H460 lung; HOP-92 NSCLC; A549/ATCC NSCLC; 786-0 renal; COLO 205 colon; DU-145 prostate; K-562 leukemia; MDA-MB-231 breast; RXF 393 renal; SF-268 CNS; SF-295 CNS; SF-539 CNS; UACC-257 melanoma; M14 melanoma; MALME-3M melanoma.
Test in all cases: NCI-60 one-dose screen, 48 h (100 = growth as untreated, 0 = no growth, -100 = all killed)
What all share (details): 10 µM unless noted

The panel holds about 83,000 compounds, 20% with a hit somewhere; the sample as a whole holds those more often.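 Plates (96-well) were seeded with cells, treated with compound at one concentration, and incubated for 48 hours before percent growth was determined.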 Unmarked numbers belong to inactive results. The source made the active and inactive calls. How the source made its calls: active means growth percent below 10; inactive means the rest.

Consider `N#CC1c2ccccc2C=CN1C(=O)N(c1ccccc1)c1ccccc1` (stereo unspecified), for which the growth with NCI-H23 lung was 66.6%; in the assay with NCI-H226 lung, 95.9%; with NCI-H322M lung, 103%; in the assay on HOP-62 NSCLC, 101%; in the assay on NCI-H460 lung it was 101%; in the assay with HOP-92 NSCLC it was 45.6%. Moreover, the growth in the assay with A549/ATCC NSCLC is 91.4%; with 786-0 renal, 95.5%; in the assay on COLO 205 colon it was -41.6% (active); with DU-145 prostate, 42.9%; in the assay with K-562 leukemia it was 5.35% (active); in the assay on MDA-MB-231 breast it was 70.6%. For the same molecule, the growth with RXF 393 renal was 2.13% (active); with SF-268 CNS it was 79.6%; with SF-295 CNS, 67.7%; in the assay with SF-539 CNS it was 109%; in the assay with UACC-257 melanoma, -1.11% (active); in the assay on M14 melanoma, 42.5%.

Turning to `COC(=O)[C@H]1[C@H]2C[C@@H]3c4[nH]c5cc(OC)ccc5c4CCN3C[C@H]2C[C@@H](OC(=O)/C=C/c2cc(OC)c(OC)c(OC)c2)[C@@H]1OC`, the growth was 93.5% with NCI-H23 lung; 101% with NCI-H226 lung; 88.6% with NCI-H322M lung; 61.6% with HOP-62 NSCLC; 48.6% in the assay on NCI-H460 lung; 60.5% in the assay with HOP-92 NSCLC. Further, the growth with A549/ATCC NSCLC was 74.2%; with 786-0 renal, 58.9%; in the assay on COLO 205 colon it was 67.6%; in the assay with DU-145 prostate it was 40.8%; in the assay with K-562 leukemia, -2.87% (active); in the assay with MDA-MB-231 breast, 65.1%. Also, the growth was 61% with RXF 393 renal; 68.6% in the assay on SF-268 CNS; 14.6% with SF-295 CNS; 71.8% in the assay on SF-539 CNS; 85% with UACC-257 melanoma; 71.5% in the assay on M14 melanoma.

For `Nc1ccc(N=Nc2ccccc2)cc1[N+](=O)[O-]`, the growth with NCI-H23 lung was 90.7%; in the assay on NCI-H226 lung, 86%; in the assay on NCI-H322M lung, 80.5%; with HOP-62 NSCLC it was 91.9%; in the assay on NCI-H460 lung, 100%; with HOP-92 NSCLC, 91.7%. Besides, the growth with A549/ATCC NSCLC is 85.9%; in the assay with 786-0 renal, 107%; with COLO 205 colon, 95%; with DU-145 prostate, 109%; in the assay on K-562 leukemia, 87.4%; in the assay with MDA-MB-231 breast it was 65.8%. The growth in the assay on RXF 393 renal was 104%; in the assay with SF-268 CNS, 85.3%; in the assay with SF-295 CNS, 113%; with SF-539 CNS, 92.6%; with UACC-257 melanoma, 103%; in the assay with M14 melanoma, 104%.

On to `CCOC(=O)Nc1ccc2c3c(cccc13)-c1ccccc1-2`, for which the growth in the assay on NCI-H23 lung is 42.8%; in the assay with NCI-H226 lung, 63.1%; in the assay on NCI-H322M lung it was 50.6%; in the assay with HOP-62 NSCLC, 45.1%; in the assay with NCI-H460 lung, 19.2%; in the assay on HOP-92 NSCLC, 81.6%. Moreover, the growth in the assay on A549/ATCC NSCLC is 47%; in the assay on 786-0 renal, 44.1%; in the assay on COLO 205 colon, 24.3%; in the assay on DU-145 prostate it was 66.1%; in the assay on K-562 leukemia, 15.6%; in the assay with MDA-MB-231 breast, 35%. The growth in the assay with RXF 393 renal is 57.9%; with SF-268 CNS, 52.3%; with SF-295 CNS it was 27.2%; in the assay with SF-539 CNS it was 21.9%; in the assay on UACC-257 melanoma, 59.4%; in the assay with M14 melanoma, 6.41% (active).

Take `COc1ccc(-c2cc(-c3cccnc3)nc(S(=O)(=O)CC(=O)Nc3ccc(C)cc3)c2C#N)cc1OC`: the growth was 85% in the assay on NCI-H23 lung; 94.2% in the assay on NCI-H226 lung; 91.7% in the assay on NCI-H322M lung; 96.8% in the assay on HOP-62 NSCLC; 101% with NCI-H460 lung; 76% in the assay with HOP-92 NSCLC. Besides, the growth in the assay on A549/ATCC NSCLC is 93.4%; with 786-0 renal, 87.9%; in the assay on DU-145 prostate, 95%; in the assay on K-562 leukemia, 102%; with MALME-3M melanoma, 94.7%; with MDA-MB-231 breast, 77.6%. Also, the growth in the assay with RXF 393 renal was 90.4%; in the assay on SF-268 CNS it was 83.5%; in the assay with SF-295 CNS, 97.9%; in the assay on SF-539 CNS, 95.1%; with UACC-257 melanoma, 104%; in the assay on M14 melanoma it was 111%.

As for `COc1ccc(-c2ccc(O)c(C(=O)/C=C/c3cc(OC)c(OC)c(OC)c3)c2)cc1`, the growth with NCI-H23 lung is 72.7%; in the assay on NCI-H226 lung, 99.1%; in the assay with NCI-H322M lung, 81.8%; in the assay on HOP-62 NSCLC it was 103%; in the assay with NCI-H460 lung it was 79.9%; in the assay on HOP-92 NSCLC, 56%. Further, the growth with A549/ATCC NSCLC was 80.5%; in the assay with 786-0 renal, 99.4%; in the assay on COLO 205 colon, 83.7%; in the assay with DU-145 prostate, 83.7%; in the assay with K-562 leukemia it was 56.5%; in the assay with MDA-MB-231 breast it was 85.6%. In addition, the growth in the assay with RXF 393 renal was 94.5%; in the assay with SF-268 CNS, 79.6%; in the assay on SF-295 CNS, 92.4%; in the assay on SF-539 CNS, 96.8%; in the assay on UACC-257 melanoma, 86.6%; in the assay on M14 melanoma it was 93.6%.

Consider `Cc1nn(-c2ccccc2)cc1/C=C1\SC(N2CCCCC2)=NC1=O`, for which the growth in the assay with NCI-H23 lung was 104%; with NCI-H226 lung, 86.7%; with NCI-H322M lung, 100%; with HOP-62 NSCLC, 103%; in the assay on NCI-H460 lung, 95.2%; in the assay with HOP-92 NSCLC, 76.7%. The growth with A549/ATCC NSCLC was 90.1%; in the assay with 786-0 renal it was 83.6%; with COLO 205 colon, 66.9%; with DU-145 prostate, 91.4%; with K-562 leukemia, 32.1%; in the assay with MDA-MB-231 breast it was 76.4%. The growth in the assay on RXF 393 renal is 86%; in the assay on SF-268 CNS, 91.3%; with SF-295 CNS, 128%; with SF-539 CNS, 60.9%; in the assay with UACC-257 melanoma, 99.3%; in the assay on M14 melanoma, 92.6%.

For the molecule `O=C1OC(Oc2ccccc2)(c2ccccc2)c2ccccc21` (stereo unspecified), the growth is 105% with NCI-H23 lung; 107% in the assay on NCI-H226 lung; 128% in the assay on NCI-H322M lung; 106% with HOP-62 NSCLC; 99.1% in the assay with NCI-H460 lung; 88% in the assay with HOP-92 NSCLC. Besides, the growth with A549/ATCC NSCLC was 95%; in the assay with 786-0 renal it was 101%; in the assay with COLO 205 colon, 112%; with DU-145 prostate, 108%; in the assay on K-562 leukemia, 55.3%; in the assay with MDA-MB-231 breast it was 98.3%. Moreover, the growth in the assay on RXF 393 renal is 120%; in the assay with SF-268 CNS, 95.3%; in the assay with SF-295 CNS, 150%; with SF-539 CNS, 100%; in the assay with UACC-257 melanoma, 112%; in the assay on M14 melanoma, 111%.

`COc1ccc(CCN2C(=O)CCC3=C2CCCC3=O)cc1OC`: the growth in the assay with NCI-H23 lung is 98.2%; in the assay with NCI-H226 lung, 105%; in the assay with NCI-H322M lung, 98%; with HOP-62 NSCLC it was 95.3%; in the assay on NCI-H460 lung, 106%; with HOP-92 NSCLC it was 78.2%. The growth with A549/ATCC NSCLC was 106%; with 786-0 renal, 108%; in the assay with COLO 205 colon it was 88.6%; with K-562 leukemia, 106%; in the assay with MALME-3M melanoma, 91.7%; in the assay on MDA-MB-231 breast, 89.9%. In addition, the growth was 113% in the assay with RXF 393 renal; 136% with SF-268 CNS; 112% in the assay on SF-295 CNS; 103% in the assay on SF-539 CNS; 99.1% in the assay on M14 melanoma.
